In PubChem BioAssay AID425 (Sanford-Burnham Center for Chemical Genomics, 2006):
Where “and” joins values, the source holds several entries; their conditions need not be identical. Identical values can stand only once. The campaign covered roughly 110,000 compounds. About 190 (0.17%) were called active. Cut-off read from the data, not from the text of the source: active = inhibition above about 50%; inactive = the rest. This excerpt belongs to a sample that is enriched for actives. Potency and affinity values are given separately. Some compounds were tested as several samples or in several runs, with calls that do not always agree.

molecular target: Dual specificity protein phosphatase 6 (Rattus norvegicus) (UniProt Q64346); assay: MKP-3 phosphatase inhibitors, primary screen, biochemical, rat enzyme, in vitro (AID 425); settings: recombinant MKP-3 phosphatase activity, fluorescence; at 20 µM; stronger effect = higher value;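 note: plate controls were vehicle for no effect and reference inhibitor for full effect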
Sequence (Q64346 whole entry, looked up): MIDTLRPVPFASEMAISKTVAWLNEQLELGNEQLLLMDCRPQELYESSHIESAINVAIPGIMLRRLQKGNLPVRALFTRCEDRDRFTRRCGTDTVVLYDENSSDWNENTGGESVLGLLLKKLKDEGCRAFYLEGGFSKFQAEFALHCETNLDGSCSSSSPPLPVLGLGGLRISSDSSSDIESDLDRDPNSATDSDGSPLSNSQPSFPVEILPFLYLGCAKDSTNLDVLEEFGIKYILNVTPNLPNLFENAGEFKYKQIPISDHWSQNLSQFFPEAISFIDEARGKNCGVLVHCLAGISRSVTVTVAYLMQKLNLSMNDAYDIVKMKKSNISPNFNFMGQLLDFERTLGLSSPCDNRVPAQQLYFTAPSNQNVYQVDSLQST

| SMILES | inhibition |
| --- | --- |
| O=[N+]([O-])c1ccc(C=Nc2ccc(Cl)c([N+](=O)[O-])c2)s1 | 67.5% (active) |
| COc1ccc2noc3c2c1C(=O)c1ccccc1-3 | 102% (active) and -3.3% (inactive) |
| Cc1cc(NC(=O)CSc2ccc(-c3nc4cc(C)c(C)cc4[nH]3)cn2)no1 | 0.6% (inactive) |
| CN1C(=O)NC(=O)/C(=C/c2ccc(-c3ccc(Cl)cc3)o2)C1=O | 39.8% (inactive) |
| Cc1ccc(OCCOc2ccc(C=O)cc2)cc1C | 1.6% (inactive) |
| COc1ccc(/C=C(\NC(=O)c2ccccc2)C(=O)NCC(C)C)cc1OC | 3% (inactive) |
| O=C(O)c1ccc(-n2c(=O)c3ccccc3c3ccccc3c2=O)cc1 | 1.5% (inactive) |
| COc1ccc2c(c1)c(=O)c(Br)c(C)n2Cc1ccccc1 | -17.6% (inactive) |
| O=C(O)c1cccc(N2C(=O)c3ccc4c5c(ccc(c35)C2=O)CC4)c1 | 71.8% (active) |
| CC(Cc1ccccc1)N=Cc1c(O)[nH]c2ccccc12 (configuration not stated) | 3.3% (inactive) |
| O=C(CCC1CCCC1)Nc1cccc(F)c1 | -0.4% (inactive) |
| CC(C)(C)C1=CC(=O)C=C(C(C)(C)C)C1=O | 6.8% (inactive) |
| NC(=O)c1cc(NC(=O)COc2ccc(F)cc2)c(Cl)cc1Cl | -1.1% (inactive) |
| CCOc1ccc(NC(=O)c2cccc(F)c2)cc1 | 4.1% (inactive) |
| O=C(Nc1cccc2c1CCCC2)c1ccco1 | -7% (inactive) |
| Nc1nnc(SCc2coc(-c3ccc(Cl)cc3)n2)s1 | -7.1% (inactive) |
| O=C(O)COc1ccc2c(=O)c(-c3ccc(Cl)cc3)coc2c1 | 2% (inactive) |
| O=C(O)c1cccc(N2C(=O)c3ccc(Br)cc3C2=O)c1 | 0.9% (inactive) |
| Cc1cc(F)ccc1S(=O)(=O)Nc1c(C)n(C)n(-c2ccccc2)c1=O | 6.3% (inactive) |

| SMILES | inhibition |
| --- | --- |
| CSc1nsc(SC)c1NC(=O)OCc1ccccc1 | -3.9% (inactive) and 1.7% (inactive) |
| CCOc1ccc(N(CC(=O)NCc2ccccc2)S(C)(=O)=O)cc1 | -13.8% (inactive) |
| O=C(NCc1cccs1)C1CCN(S(=O)(=O)N2CCCC2)CC1 | 3.1% (inactive) |
| CCOC(=O)C1=C(C)N=c2s/c(=C\c3ccc(OCC(=O)O)cc3)c(=O)n2C1c1ccccc1 (configuration not stated) | 2.5% (inactive) |
| O=S(=O)(NCc1ccc(F)cc1)c1ccc2ccccc2c1 | 0% (inactive) |
| O=C(Cc1ccccc1)Nc1ccccc1C(=O)N1CCN(Cc2ccccc2)CC1 | 2.5% (inactive) |
| Cc1ccc(C)n1-c1ccc(Cl)c(C(=O)O)c1 | 71.5% (active) |
| COc1ccc2nc(SCC(=O)Nc3ccccc3)[nH]c2c1 | -2.1% (inactive) |
| CCOc1ccc2noc3c2c1C(=O)c1ccccc1-3 | 45.7% (inactive) and 44.7% (inactive) |
| Nn1c(SCC(=O)NC2CCCCC2)nnc1-c1ccccc1 | -1.2% (inactive) |
| Cc1nc(=O)c(-c2ccccc2)c(C)n1-c1ccc(C(=O)O)c(O)c1 | 3.2% (inactive) |
| CCOC(=O)c1ccc(N2C(=O)C(O)=C(C(C)=O)C2c2ccccn2)cc1 (configuration not stated) | -5.9% (inactive) |
| COc1c(Cl)cc(C(=O)Nc2ccc(N3CCOCC3)cc2)cc1Cl | 3.1% (inactive) |
| O=C1c2ccccc2-c2onc3ccc(Sc4ccccc4)c1c23 | 7.7% (inactive) |
| CCC1=NN2C(=N)/C(=C/c3ccc(OC)c(OC)c3)C(=O)N=C2S1 | -3.5% (inactive) |
| Cc1cccc(C(C)C)c1NC(=O)c1cccnc1 | -7.7% (inactive) |
| COC(=O)c1c(NC(=O)c2c(C)noc2C)sc2c1CCCCCC2 | -8.3% (inactive) |
| O=C(O)c1cc(-c2ccc(/C=C3/Sc4ccccc4C3=O)o2)ccc1O | 84.4% (active) |
